Most compounds without a hit are left out; they make up all but 9% or so of the library.
JMJD2A Tudor inh: qHTS Assay for Inhibitors of JMJD2A-Tudor Domain; Lysine-specific demethylase 4A (Homo sapiens), O75164; AlphaScreen JMJD2A-Tudor / H3K4me3 peptide binding; Potency, µM (doses to about 114 µM), hits mostly inhibitors; hit rate 4.4% among 390,000; note: nearly all actives have a fitted effect of over 50% in size
PLK1 PBD block: qHTS for Inhibitors of PLK1-PDB (polo-like kinase 1 - polo-box domain): Primary Screen | Potency, µM, usual class: inhibitors | Serine/threonine-protein kinase PLK1 (Homo sapiens), P53350 | hit rate 2.8% among 360,000 | Plk1 PBD binding of FITC phosphopeptide, fluorescence polarization | AID 720504, 2013; note: series mostly up to about 57 µM; nearly all actives have a fitted effect of over 65% in size
G9a block: qHTS Assay for Inhibitors of Histone Lysine Methyltransferase G9a | G9a H3K9 monomethylation, AlphaScreen, 2 h | hit rate 8.8% among 350,000 | AID 504332, 2011 | Histone-lysine N-methyltransferase EHMT2 (Homo sapiens), Q96KQ7 | Potency, µM (doses to about 102 µM), usual class: inhibitors; note: nearly all actives have a fitted effect of over 75% in size
Target sequence (Q96KQ7 913-1193 limits assumed): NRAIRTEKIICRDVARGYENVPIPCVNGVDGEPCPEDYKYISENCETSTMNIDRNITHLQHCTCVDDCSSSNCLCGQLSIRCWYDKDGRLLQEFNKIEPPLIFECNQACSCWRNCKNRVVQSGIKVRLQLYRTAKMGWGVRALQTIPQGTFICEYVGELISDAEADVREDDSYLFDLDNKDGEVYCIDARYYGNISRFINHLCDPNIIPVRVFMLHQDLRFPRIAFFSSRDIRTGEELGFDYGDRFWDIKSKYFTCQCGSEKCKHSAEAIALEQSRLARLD
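Chemiluminescent proximity detection of H3K9 monomethylation, read after 10 min bead incubation in the dark. Reaction: 20 nM G9a, 500 nM biotin-H3K9 peptide, 20 uM SAM cofactor, 2 h, room temperature, following 15 min enzyme-compound preincubation.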
12-LOX inh: Primary qHTS assay for inhibitors of human arachidonate 12S-lipoxygenase (ALOX12): Round 2; purified 12hLO, xylenol orange hydroperoxide absorbance; Polyunsaturated fatty acid lipoxygenase ALOX12 (Homo sapiens), P18054; AID 1671190, 2021; Potency, µM (series often up to 108 µM), most hits filed as inhibitors; hit rate 1.1% among 580,000
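Purified human 12hLO (150 nM final) in 25 mM Hepes, 0.01% Triton X-100, pH 7.0 was preincubated 15 min at room temperature with compound. Then 40 uM arachidonic acid was added, 30 min. Hydroperoxide was read by Fe-XO absorbance ratio 573/405 nm.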
HP1b binding inh: HTS for Inhibitors of HP1-beta Chromodomain Interactions with Methylated Histone Tails; AlphaScreen HP1-beta / biotin-H3K9me3 peptide binding; Potency, µM (series often up to 114 µM), actives largely listed as inhibitors; hit rate 0.56% among 390,000; note: nearly all actives have a fitted effect of over 70% in size
Target sequence (P83916 whole entry, looked up): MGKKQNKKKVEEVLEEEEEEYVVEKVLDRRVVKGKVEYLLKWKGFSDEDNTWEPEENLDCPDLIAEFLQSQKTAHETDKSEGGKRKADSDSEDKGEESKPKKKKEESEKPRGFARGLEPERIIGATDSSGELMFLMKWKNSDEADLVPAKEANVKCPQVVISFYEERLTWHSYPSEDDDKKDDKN
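Compound inhibition of the preformed complex between 50 nM HP1-beta and 50 nM biotinylated H3K9me3 peptide was read by AlphaScreen. Buffer was PBS pH 7.4 with 0.01% Tween-20. Incubations ran 30 min at room temperature, with 10 ug/mL donor/acceptor beads.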
BAZ2B inh: qHTS Assay for Inhibitors of BAZ2B; AID 504333, 2011; hit rate 4.4% among 360,000; Bromodomain adjacent to zinc finger domain protein 2B (Homo sapiens), Q9UIF8; Potency, µM (titrated, usually from 114 µM), hits mostly inhibitors; AlphaScreen BAZ2B-H3K14Ac peptide displacement; note: nearly all actives have a fitted effect of over 60% in size
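AlphaScreen displacement of biotin-H3(5-23)K14Ac peptide (50 nM final) from BAZ2B (50 nM final) in PBS pH 7.4, 0.01% Tween-20; complex preformed 30 min RT, then compounds (top 110 uM) 30 min RT, beads 20 min dark.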
Each line names hits and unclear results; the compound was inactive in the other large screens; ! = not active in a repeat. Calls come from the whole dose curve; as a rule, active = well fitted curve in the direction sought with a large enough effect; inconclusive = small, poorly fitted or top-dose-only effect, or another doubt; inactive = no such curve, though single readings can be large; an effect the other way counts as inactive or inconclusive.

CCN(CC(=O)Nc1c(C(=O)OC)[nH]c2ccc(C)cc12)c1ccc2c(c1)OCO2	JMJD2A Tudor inh 45µM, G9a block 35µM, BAZ2B inh 40µM
CC(=O)Oc1ccc(-c2cccc(C(=O)NCC(=O)O)c2)cc1	none
COc1cc(Cl)c(C)cc1NC(=O)CCn1cnc2onc(-c3ccc(F)cc3)c2c1=O	none (no result: PLK1 PBD block)
Cc1c(Cl)cccc1NC(=S)NC(=O)c1cncc(Br)c1	12-LOX inh inconclusive (no result: G9a block, BAZ2B inh)
Cc1ccc(-c2cnc(-c3ccncc3)o2)cc1	G9a block inconclusive
CC1CN(Cc2ccccn2)CCC1=O (configuration not stated)	G9a block 7.9µM
O=C(O)Cn1c(CCS(=O)(=O)c2ccc(Br)cc2)nc2ccccc21	PLK1 PBD block inconclusive, G9a block 45µM
O=C(O)c1ccc(-n2c(-c3ccc(Br)cc3)n[nH]c2=S)cc1	JMJD2A Tudor inh 7.1µM, G9a block inconclusive (no result: 12-LOX inh)
COc1cc(/C(C)=N/N2CCN(Cc3ccc(C)cc3)CC2)ccc1O	none
O=C(O)c1ccc(/C=N/n2c(C3CCCCC3)n[nH]c2=S)cc1	JMJD2A Tudor inh 3.5µM, G9a block 10µM
O=C(O)COc1ccc(Br)cc1/C=C1/SC(=O)N(CC(=O)N2CCCC2)C1=O	JMJD2A Tudor inh inconclusive
COc1ccc(S(=O)(=O)N2CCC(C(=O)N[C@@H](C)C(=O)NC3CCCC3)CC2)cc1	JMJD2A Tudor inh 22.4µM, PLK1 PBD block 18.9µM (no result: G9a block)
O=C1NC2(CCN(S(=O)(=O)c3ccccc3)CC2)Oc2ccccc21	none (no result: JMJD2A Tudor inh, PLK1 PBD block, G9a block, HP1b binding inh, BAZ2B inh)
CCOc1cc(/C=N/NC(=O)COc2nc(C)cc(COC)c2C#N)ccc1O	none
O=C1/C(=C/c2ccc(O)c(O)c2)Oc2cc(O)ccc21	G9a block inconclusive, 12-LOX inh 11µM, BAZ2B inh 56µM
N[C@@H](Cc1ccccc1)C(=O)N1CCC(C(=O)N[C@@H](CCC(=O)O)C(=O)O)CC1	JMJD2A Tudor inh 18µM, G9a block 79µM, 12-LOX inh inconclusive
Cn1c(=O)c2[nH]c(N/N=C(/C#N)C(N)=O)nc2n(C)c1=O	G9a block 14µM, BAZ2B inh inconclusive (no result: 12-LOX inh)
CC(=O)c1ccc(NC(=O)/C=C/c2ccc(C)o2)cc1	JMJD2A Tudor inh 50.1µM, G9a block 11.2µM, HP1b binding inh inconclusive, BAZ2B inh inconclusive (no result: PLK1 PBD block)
O=C(O)C1CCN(C(=O)COc2ccc3c4c(c(=O)oc3c2)CCC4)CC1	G9a block 50.1µM, BAZ2B inh inconclusive
O=C(COC(=O)c1ccccc1)Nc1cccc(S(=O)(=O)NC2=NCCCCC2)c1	JMJD2A Tudor inh inconclusive, PLK1 PBD block 27µM, HP1b binding inh inconclusive
Cc1ccc(-c2noc([C@@H]3Cc4nc[nH]c4CN3C(=O)COCC(=O)O)n2)cc1	none (no result: JMJD2A Tudor inh, PLK1 PBD block, G9a block, HP1b binding inh, BAZ2B inh)
N#Cc1ccc(C(=O)Nc2cc3nn(-c4ccccc4)nc3cc2Cl)c(F)c1	none (no result: PLK1 PBD block)
Cc1cc(C(=O)N/N=C/c2ccc(Br)o2)n[nH]1	none
CC(C)OC(=O)C(=O)NNc1ccccc1	G9a block inconclusive, 12-LOX inh inconclusive
CNC(=O)c1ccc(NC(=O)CCNC(=O)Nc2ccccc2)cc1	G9a block 44.7µM
CN1CCSc2ccc(C(=O)NCc3ccccc3F)cc21	G9a block 11µM, 12-LOX inh inconclusive
CCN(c1ccc(NC(=O)COC(=O)c2ccc(C)c(S(=O)(=O)N3CCOCC3)c2)cc1)C(C)C	JMJD2A Tudor inh 22µM, G9a block 4.5µM, HP1b binding inh inconclusive, BAZ2B inh inconclusive
COc1ccccc1CC(=O)N1CCCc2ncc(C(=O)Nc3ccc4[nH]ccc4c3)cc21	none (no result: JMJD2A Tudor inh, PLK1 PBD block, G9a block, HP1b binding inh, BAZ2B inh)
CCOC(=O)c1c(NC(=O)C2=C(C)NC(=S)NC2c2ccccc2C(F)(F)F)sc(C)c1C (configuration not stated)	12-LOX inh 25µM
Nc1ccc(C(=O)OCCCc2nc3cc4ccccc4cc3[nH]2)cc1	none
CCOC(=O)c1[nH]cnc1C(=O)Nc1ccc([N+](=O)[O-])cc1	JMJD2A Tudor inh inconclusive, G9a block 79.4µM, BAZ2B inh inconclusive
CC(C)CC(=O)Nc1c2c(nn1-c1ccc(F)cc1)CS(=O)C2 (configuration not stated)	none
CC(C)CC(=O)N1CCN(Cc2ccc(C(F)(F)F)cc2)CC1	JMJD2A Tudor inh 28µM, HP1b binding inh inconclusive, BAZ2B inh inconclusive (no result: G9a block)
C=C(C)CN1CCN(c2nc3c(c(=O)[nH]c(=O)n3C)n2Cc2ccc(C)cc2)CC1	none (no result: JMJD2A Tudor inh, PLK1 PBD block, G9a block, HP1b binding inh, BAZ2B inh)
O=C(NC(=S)Nc1ccc2c(c1)OCCO2)c1ccco1	JMJD2A Tudor inh inconclusive, G9a block 71µM, BAZ2B inh inconclusive
COc1ccc(Br)cc1CNC(C)c1ccccc1 (configuration not stated)	none
Cc1ccccc1Nc1ccc2nonc2c1[N+](=O)[O-]	BAZ2B inh inconclusive
O=C1CCCC2=C1C(O)(C(F)(F)F)C(=O)N2Cc1ccccc1 (configuration not stated)	none
CCOC(=O)C1=CN(Cc2cccc(Br)c2)S(=O)(=O)N(CC)C1C (configuration not stated)	none (no result: G9a block, BAZ2B inh)
COc1cc(OC)cc(C(=O)NC(C(=O)Nc2ccc(N3CCOCC3)cc2)C(C)C)c1 (configuration not stated)	G9a block 50µM
CNc1nnc(Sc2ncccc2[N+](=O)[O-])s1	PLK1 PBD block 15µM, G9a block inconclusive, 12-LOX inh inconclusive
CN(C(=O)CN1C(=O)S/C(=C\c2ccc(F)cc2)C1=O)C1CCS(=O)(=O)C1 (configuration not stated)	none
O=C(O)c1ccc(NC(=S)NC(=O)c2cccnc2)cc1	G9a block 79.4µM, 12-LOX inh inconclusive
O=C(Nc1ccc(N2CCC(c3ccccc3)C2)c(C(=O)O)c1)c1ccccc1 (configuration not stated)	none (no result: JMJD2A Tudor inh, PLK1 PBD block, G9a block, HP1b binding inh, BAZ2B inh)
O=C1c2ccccc2C(Nc2cccnc2)N1Cc1ccccc1Cl (configuration not stated)	G9a block inconclusive
COCCn1c(=O)c2ccccc2c2ccccc2c1=O	none (no result: G9a block)
Cc1ccc(C)c(NNC(N)=S)c1	G9a block 35.5µM
CSc1ccc(/C=N/n2c(C3CCCCC3)n[nH]c2=S)cc1	JMJD2A Tudor inh inconclusive, G9a block 11µM, 12-LOX inh inconclusive, HP1b binding inh inconclusive, BAZ2B inh inconclusive
O=C(Nc1ccc([N+](=O)[O-])cc1)c1nc[nH]c1C(=O)NC1CCCCC1	BAZ2B inh 50.1µM
